# Measured values published in PMC5540273 (PLoS ONE, 2017).
# Columns and labels:
# Settings in all cases: concentration: 1 μM,replicates: in singlicate; n = 1
# BMX = system: BMX
# BRAF = system: BRAF
# BRK = system: T1, BRK
# T1 construct: gene PTK6
# BRSK1 = system: BRSK1
# BRSK2 = system: BRSK2
# BTK = system: BTK
# BUB1 = system: BUB1
# CAMK1B = system: CAMK1B
# CAMK1D = system: CAMK1D
# CAMK1G = system: CAMK1G
# CAMK1 = system: CAMK1
# CAMK2A = system: CAMK2A
# CAMK2B = system: CAMK2B
# CAMK2D = system: CAMK2D
# CAMK2G = system: CAMK2G
# CAMK4 = system: CAMK4
# CAMKK1 = system: CAMKK1
# CAMKK2 = system: CAMKK2
# CASK = system: CASK
# CDC2L1 = system: T2, CDC2L1
# T2 construct: gene CDK11B
# 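Note: KINOMEscan kinase panel screen.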
Structure (SMILES),%Inh (BMX) [%],%Inh (BRAF) [%],%Inh (BRK) [%],%Inh (BRSK1) [%],%Inh (BRSK2) [%],%Inh (BTK) [%],%Inh (BUB1) [%],%Inh (CAMK1B) [%],%Inh (CAMK1D) [%],%Inh (CAMK1G) [%],%Inh (CAMK1) [%],%Inh (CAMK2A) [%],%Inh (CAMK2B) [%],%Inh (CAMK2D) [%],%Inh (CAMK2G) [%],%Inh (CAMK4) [%],%Inh (CAMKK1) [%],%Inh (CAMKK2) [%],%Inh (CASK) [%],%Inh (CDC2L1) [%]
COc1cc2c(Nc3ccc(NC(=O)c4ccccc4)cc3)ncnc2cc1OCCCN1CCOCC1 [GSK301329],7,0,77,20,0,0,10,9,35,9,40,0,0,0,1,0,0,0,17,0
O=c1[nH]cc(-c2ccc(O)cc2)c2sc(-c3ccncc3)cc12 [GSK1033723],18,1,7,29,0,0,15,0,20,1,6,0,0,4,29,0,15,15,15,0
COc1cccc(CNC(=O)NC2CCN(c3ccnc(Nc4cc(OC)c(OC)c(OC)c4)n3)C2)c1 (stereo not drawn) [GSK1379765],23,0,34,0,0,42,81,35,17,0,35,0,0,0,19,0,16,14,0,0
O=C(Nc1cccc(C(F)(F)F)c1)c1cccc(Oc2ccc3nccn3n2)c1,8,76,4,31,100,0,12,0,3,0,1,0,0,0,0,0,8,0,17,1
CC(C)c1nc(-c2cccc(NS(=O)(=O)c3ccccc3)c2)c(-c2ccnc(Nc3ccc4c(c3)CN(C)CC4)n2)s1 [GSK1649598],96.2,99.9,99.4,24,46,84,82,0,42,11,57,0,0,22,28,0,29,23,14,15
COc1cc2ncn(-c3cc(OCC4CCCCC4)c(C(N)=O)s3)c2cc1OC [GSK204559],10,0,8,30,45,0,17,6,16,11,13,0,0,5,33,0,12,26,19,0
Cc1n[nH]c2cc(Nc3ccnc(Nc4cccc(CN5CCOCC5)c4)n3)ccc12 [GW682569],11,0,47,0,0,60,36,37,26,1,43,0,0,5,0,0,21,13,0,7
CCOC(=O)N1CCC(n2cnc(-c3ccc(F)cc3)c2-c2ccnc(N)n2)CC1 [SB-219952],13,14,0,0,19,32,0,48,3,0,0,0,0,0,8,12,0,0,0,11
CN(c1cccc(CNc2nc(Nc3ccc4c(c3)CC(=O)N4)ncc2C(F)(F)F)c1)S(C)(=O)=O,18,0,0,0,0,0,2,9,14,15,0,0,0,7,0,0,15,16,7,0
O=C(Nc1ccccc1)c1cccc(Oc2ccc3nccn3n2)c1,17,3,0,7,0,0,0,0,0,0,0,0,12,14,0,0,6,0,8,96
O=C1NCCc2[nH]c(-c3ccncc3)cc21,35,0,0,0,6,0,20,1,11,0,13,9,10,0,0,0,0,0,0,0
COC(=O)c1cccc(NC(=O)NC2CCN(c3ccnc(Nc4cc(OC)c(OC)c(OC)c4)n3)C2)c1 (stereo not drawn) [GSK1379767],30,0,8,0,0,37,48,38,14,0,35,0,0,0,26,0,13,19,2,0
c1ccc(Oc2ccc(Nc3ccnc4ccc(-c5ccccn5)cc34)cc2)cc1 [GW407034],44,13,81,12,0,61,12,5,0,5,1,0,0,7,16,0,0,9,8,0
CNC(=O)c1ccccc1Nc1nc(Nc2cccc(CS(C)(=O)=O)c2)ncc1C.O=CO [GSK1520489],97.2,59,99.7,65,79,95.4,88,14,40,29,76,1,0,16,34,0,88,91.2,59,0
CS(=O)(=O)Nc1ccc(-c2ccnc3[nH]ccc23)cc1 [GSK993273],0,0,0,8,0,0,35,27,38,30,36,6,7,16,24,0,8,0,21,0
CCNCC(Cc1ccccc1)NC(=O)c1cc(Br)c(-c2ccnc3[nH]ccc23)s1.Cl.Cl (stereo not drawn) [GSK1383280],3,0,34,0,0,0,31,28,32,11,41,0,0,23,34,21,19,25,0,16
CN1CCN(CCCNc2nccc(-c3c(-c4ccc(F)cc4)nn4cc(C(N)=O)ccc34)n2)CC1 [GW622475],20,49,6,9,29,0,25,0,21,21,31,0,0,21,37,0,11,30,3,6
Cc1ccc(Nc2ccnc(Nc3ccc4c(c3)CS(=O)(=O)C4)n2)cc1O.Cl [GW579362],80,77,95,10,3,100,99.3,31,38,34,62,0,0,29,42,0,24,31,12,44
FC(F)(F)c1cc(Br)cc(Nc2nccc(-c3cnn4ncccc34)n2)c1 [GW810578],10,0,0,0,0,0,16,29,5,18,23,0,6,21,28,0,45,59,22,0
Cn1ccc2ncnc(Oc3ccc(NC(=O)Nc4cccc(C(F)(F)F)c4)c(F)c3)c21,1,62,0,0,2,30,0,0,12,11,0,6,8,6,10,15,18,19,0,19
COc1cccc(C2=C(Nc3cccc(Cl)c3)C(=O)NC2=O)c1 [SB-341556],24,0,19,11,2,0,23,29,36,0,1,22,0,14,27,0,3,4,43,0
